The source made the active and inactive calls.
How the values were obtained:
[1] = system: Human papillomavirus type 1a protein E7 (residues 44-93); assay: HPV1a E7 fragment binders on microarrays, primary screen, biochemical, small-molecule microarray, residues 44-93, 635 nm fluorescence (AID 1108); details: small-molecule microarray binding, fluorescence 635 nm; higher = more signal;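 also: E7 fragment applied at 1 µg/mL in TBST for 1 h at 4 C; score combines spot fluorescence with its signal to noise ratio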
[2] = modulators of HCV replicon luciferase signal, primary screen, HCV replication inhibitor project, Huh7 cells, luciferase reporter (AID 1109); details: 48 h, higher = more signal;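 also: huh7 hepatoma cells harbouring a luciferase neomycin HCV replicon reporter; luciferase luminescence as measure of HCV replicon replication; test concentration not given here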
[3] = biological target: Left-right determination factor 2 (Homo sapiens) (UniProt O00292); assay: LEFTY2 binders on small-molecule microarrays, primary screen, biochemical, small-molecule microarray, 635 nm fluorescence scan (AID 1110); details: LEFTY2 binding, higher = more signal
[4] = biological target: Calmodulin-1 (Homo sapiens) (UniProt P0DP23); assay: CALM1 binders on microarrays, EGTA buffer, profiling panel, biochemical, small-molecule microarray, Cy5-labelled CALM1 (AID 1111); details: Cy5-CALM1 binding fluorescence, higher = more signal;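 also: labelled calmodulin applied in Tris saline Tween buffer holding calcium plus EGTA and DTT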
[5] = biological target: Calmodulin-1 (Homo sapiens) (UniProt P0DP23); assay: calcium-bound CALM1 binders on microarrays, profiling panel, artefact control for SMM control-protein annotation, biochemical, small-molecule microarray, Cy5-labelled CALM1, plus calcium (AID 1112); details: Cy5-CALM1 binding fluorescence, higher = more signal;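 also: score merges spot fluorescence with signal to noise from triplicate slides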
[6] = small-molecule microarray binders of probe aWnt5a, primary screen, biochemical, biotinylated probe, 635/667 nm fluorescence (AID 1113); details: higher = more signal;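 also: score merges 667 nm fluorescence intensity with signal-to-noise per printed feature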
[7] = small-molecule microarray binders of probe aShh, primary screen, biochemical, biotinylated probe, 635/667 nm fluorescence (AID 1114); details: higher = more signal;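 also: probe is biotin-labelled aShh protein from a stem cell growth factor screen; measures binding of labelled protein to compounds printed on the slide; score merges feature fluorescence at 667 nm with signal-to-noise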
[8] = small-molecule microarray binders of probe aNog, primary screen, biochemical, biotinylated probe, 635/667 nm fluorescence (AID 1115); details: higher = more signal;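 also: probe is biotinylated aNog protein used at 0.15 µg/mL for 1 h at 4 C; z-score combines 667 nm fluorescence of each spot with its signal to noise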
[9] = biological target: Torsin-1A-interacting protein 1 (Homo sapiens) (UniProt Q5JTV8); assay: LAP1 binders from COS7 cell lysate, primary screen, small-molecule microarray, 635/667 nm fluorescence (AID 1116); details: COS7-hLAP1 lysate binding, 635 nm fluorescence, higher = more signal
[10] = biological target: Alpha-bungarotoxin (Bungarus multicinctus) (UniProt P60615); assay: alpha-bungarotoxin binders on microarray, profiling panel, artefact control for SMM control protein annotation, biochemical, small-molecule microarray, Alexa647 label, 635/667 nm fluorescence (AID 1117); details: alpha-BTX-A647 binding fluorescence, higher = more signal
Albumin (Bos taurus) = Albumin (Bos taurus) (UniProt P02769); assay: bovine serum albumin binders on microarray, profiling panel, artefact control for SMM control protein annotation, biochemical, small-molecule microarray, Alexa647 label, 635/667 nm fluorescence (AID 1118); details: BSA-A647 binding, fluorescence 635 nm, higher = more signal;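 also: score merges 667 nm emission intensity and signal-to-noise per printed compound spot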
[11] = small-molecule microarray binders of probe aXIP, primary screen, biochemical, NeuroSMM set, 635/667 nm fluorescence (AID 1119); details: higher = more signal, called active from +8 up or from −8 down;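 also: probe is the protein aXip251-270 applied at 1 µg/mL to compound-printed slides; binding of probe to printed compounds measured as 667 nm fluorescence plus signal to noise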
[12] = small-molecule binders of probe aNOTCH3, primary screen, biochemical, small-molecule microarray, 635/667 nm fluorescence (AID 1120); details: higher = more signal;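 also: probe is a biotin-tagged antibody raised against NOTCH3 rather than NOTCH3 protein; score merges spot fluorescence near 667 nm with spot signal to noise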
[13] = small-molecule binders of probe aNOTCH2, primary screen, biochemical, small-molecule microarray, 635/667 nm fluorescence (AID 1121); details: higher = more signal;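 also: score merges feature fluorescence read at 667 nm with its signal to noise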
[14] = biological target: Carbonic anhydrase 2 (Homo sapiens) (UniProt P00918); assay: CAII small-molecule binders, profiling panel, biochemical, small-molecule microarray, Alexa647-labelled CAII (AID 1122); details: CAII-A647 binding fluorescence, higher = more signal
[15] = COS7 lysate on small-molecule microarray, probe aHis, 635 nm (AID 1123); details: COS7 cell lysate, fluorescence, higher = more signal;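 also: z-score combines 667nm fluorescence intensity with signal-to-noise per printed compound spot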
[16] = compound binding in COS7 lysate, probe aLAP1, primary screen, cell lysate, small-molecule microarray (AID 1124); details: probe aLAP1, fluorescence, higher = more signal;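 also: lysate comes from COS7 cells expressing LAP1 and is applied at 0.3 µg/mL; score merges spot fluorescence near 667 nm with signal-to-noise over triplicate slides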
Sam68 (KHDRBS1) = assay: Sam68 small-molecule binders, primary screen, biochemical, small-molecule microarray, 635 nm fluorescence (AID 1125); details: small-molecule microarray binding, higher = more signal;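 also: score merges 667 nm channel intensity with signal to noise over triplicate slides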
[17] = system: Chordin-like protein 2 (CHRDL2); assay: CHRDL2 small-molecule binders, primary screen, biochemical, small-molecule microarray, 635 nm fluorescence (AID 1126); details: small-molecule microarray binding, fluorescence 635 nm; higher = more signal;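 also: printed compound slides probed with Chrdl2 protein at 4 µg/mL for 1 h at 4 C; score merges 667 nm emission intensity with signal to noise over three replicate slides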
[18] = biological target: Concanavalin-A (Canavalia ensiformis) (UniProt P02866); assay: ConA small-molecule binders, primary screen, artefact control for SMM control protein annotation, biochemical, small-molecule microarray, Alexa647 label, 635 nm (AID 1127); details: ConA-A647 binding fluorescence, higher = more signal;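 also: z combines 667 nm emission intensity with signal-to-noise across three replicate slides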
Concanavalin-A (Canavalia ensiformis), sequence (P02866 whole entry, looked up): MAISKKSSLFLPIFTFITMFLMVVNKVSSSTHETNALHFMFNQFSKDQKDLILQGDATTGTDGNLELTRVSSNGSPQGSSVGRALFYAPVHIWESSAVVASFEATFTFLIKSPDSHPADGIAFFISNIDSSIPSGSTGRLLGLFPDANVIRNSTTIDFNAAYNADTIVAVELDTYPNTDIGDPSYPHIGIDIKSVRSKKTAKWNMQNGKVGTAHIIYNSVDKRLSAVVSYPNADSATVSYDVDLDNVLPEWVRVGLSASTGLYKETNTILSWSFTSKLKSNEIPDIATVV

Alpha-bungarotoxin (Bungarus multicinctus), sequence (P60615 whole entry, looked up): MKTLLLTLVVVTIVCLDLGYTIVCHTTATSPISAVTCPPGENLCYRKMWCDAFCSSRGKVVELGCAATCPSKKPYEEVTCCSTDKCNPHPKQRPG
Albumin (Bos taurus), sequence (P02769 whole entry, looked up): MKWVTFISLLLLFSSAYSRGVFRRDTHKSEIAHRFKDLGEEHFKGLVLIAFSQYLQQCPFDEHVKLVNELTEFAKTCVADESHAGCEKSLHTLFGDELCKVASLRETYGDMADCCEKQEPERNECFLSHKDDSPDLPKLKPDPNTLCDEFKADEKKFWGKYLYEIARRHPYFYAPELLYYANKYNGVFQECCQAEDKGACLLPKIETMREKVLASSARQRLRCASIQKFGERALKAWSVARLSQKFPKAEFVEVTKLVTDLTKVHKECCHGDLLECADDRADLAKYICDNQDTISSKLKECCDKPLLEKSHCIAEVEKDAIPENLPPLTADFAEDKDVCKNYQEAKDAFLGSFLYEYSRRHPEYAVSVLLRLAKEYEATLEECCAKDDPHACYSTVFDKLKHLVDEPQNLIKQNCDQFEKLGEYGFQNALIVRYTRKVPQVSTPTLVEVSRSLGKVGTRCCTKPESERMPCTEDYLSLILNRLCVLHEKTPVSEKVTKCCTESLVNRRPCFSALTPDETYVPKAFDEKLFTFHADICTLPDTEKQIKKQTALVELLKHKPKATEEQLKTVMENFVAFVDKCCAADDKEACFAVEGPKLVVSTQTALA
Torsin-1A-interacting protein 1 (Homo sapiens), sequence (Q5JTV8 whole entry, looked up): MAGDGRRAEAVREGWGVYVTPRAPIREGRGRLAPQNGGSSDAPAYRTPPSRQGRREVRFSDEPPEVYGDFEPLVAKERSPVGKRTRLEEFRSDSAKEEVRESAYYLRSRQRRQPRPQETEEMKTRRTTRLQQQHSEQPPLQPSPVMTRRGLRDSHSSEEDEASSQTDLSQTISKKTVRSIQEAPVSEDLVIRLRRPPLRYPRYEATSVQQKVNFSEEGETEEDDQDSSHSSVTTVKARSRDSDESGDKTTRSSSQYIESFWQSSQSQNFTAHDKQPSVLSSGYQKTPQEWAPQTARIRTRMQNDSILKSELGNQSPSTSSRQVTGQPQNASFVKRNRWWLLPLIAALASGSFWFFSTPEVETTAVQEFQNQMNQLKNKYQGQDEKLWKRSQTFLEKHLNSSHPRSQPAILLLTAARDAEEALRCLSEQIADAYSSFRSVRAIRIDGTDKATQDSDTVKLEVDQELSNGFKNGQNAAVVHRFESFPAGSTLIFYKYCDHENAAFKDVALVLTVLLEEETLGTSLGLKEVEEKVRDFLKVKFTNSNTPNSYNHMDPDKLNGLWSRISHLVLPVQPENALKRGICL
Left-right determination factor 2 (Homo sapiens), sequence (O00292 whole entry, looked up): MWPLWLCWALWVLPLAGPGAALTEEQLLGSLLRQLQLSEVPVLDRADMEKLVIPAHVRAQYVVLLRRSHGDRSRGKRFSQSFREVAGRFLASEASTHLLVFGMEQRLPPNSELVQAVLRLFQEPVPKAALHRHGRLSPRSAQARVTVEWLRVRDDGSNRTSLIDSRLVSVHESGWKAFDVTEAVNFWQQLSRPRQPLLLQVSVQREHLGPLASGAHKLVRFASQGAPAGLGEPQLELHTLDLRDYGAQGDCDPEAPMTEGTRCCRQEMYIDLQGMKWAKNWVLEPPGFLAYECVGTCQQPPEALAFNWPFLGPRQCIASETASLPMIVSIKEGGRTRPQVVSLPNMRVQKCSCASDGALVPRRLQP

| SMILES | composite z-score [1] | z-score [2] | composite z-score [3] | composite z-score [4] | composite z-score [5] | composite z-score [6] | composite z-score [7] | composite z-score [8] | composite z-score [9] | composite z-score [10] | composite z-score (Albumin (Bos taurus)) | composite Z-score [11] | composite z-score [12] | composite z-score [13] | composite z-score [14] | composite z-score [15] | composite z-score [16] | composite z-score (Sam68 (KHDRBS1)) | composite z-score [17] | composite z-score [18] |
| --- | --- | --- | --- | --- | --- | --- | --- | --- | --- | --- | --- | --- | --- | --- | --- | --- | --- | --- | --- | --- |
| COCCOC(=O)N1C(=O)[C@@]2(c3cc(C#CC4=CCCCC4)ccc31)[C@H](c1ccc(OCCO)cc1)N1[C@H](c3ccccc3)[C@H](c3ccccc3)OC(=O)[C@H]1[C@@H]2C(=O)N1CCN(c2ncccn2)CC1 | 1.05 | -0.807 | 0.671 | 0.623 | 0.189 | -0.034 | -0.0146 | 0.759 | 0.835 | 0.418 | 0.737 | -0.648 (inactive) | 0.0596 | -0.158 | 0.425 | 0.477 | 0.677 | 1.31 | 0.48 | 0.713 |
| COc1ccc([Si](C)(C)[C@@H]2[C@@H](CC(=O)N(CCO)Cc3ccccc3)O[C@]3(C(=O)N(c4ccccc4)c4ccccc43)[C@H]2C)cc1 | 1.33 | -4.59 | 0.739 | 0.545 | 0.0061 | -0.0559 | -0.135 | -0.495 | 0.395 | 0.883 | 0.593 | 0.657 (inactive) | 0.105 | -0.162 | 0.357 | 1.07 | 0.0513 | 0.981 | 1.4 | 1.1 |
| CCOC(=O)C1=C[C@@H](c2ccccc2)N(S(=O)(=O)c2ccc(C)cc2)[C@H]1c1ccccc1Cl | 1.32 | -1.55 | 0.553 | 1.06 | -0.651 | -0.0161 | 0.0121 | -0.0784 | 0.731 | 1.04 | 0.729 | 0.0277 (inactive) | 0.112 | 0.23 | 0.389 | 1.66 | 0.772 | 1.26 | 0.359 | 0.752 |
| CC(C)C[C@@H]1NC(=O)[C@@H]2C[C@H](C(=O)NCCCCN(C)C)[C@H](c3cccc(OCCO)c3)N2C1=O | 0.314 | -0.138 | -0.113 | 0.0053 | -0.0276 | -0.221 | -0.138 | -0.313 | -0.249 | -0.555 | 0.434 | 0.157 (inactive) | -0.245 | -0.132 | 0.466 | 1.63 | 0.613 | 0.505 | 0.175 | 0.129 |
| Cc1ccc(S[C@]2(C(=O)NCC(F)(F)F)CC(=O)N(Cc3ccccc3C(F)(F)F)[C@@H]2c2ccc(CO)cc2I)cc1 | -0.784 | -0.414 | -2.12 | -0.423 | -0.214 | -0.0944 | 0.0483 | -0.161 | -0.531 | 0.444 | 0.88 | -0.0127 (inactive) | -0.3 | -0.14 | 0.968 | 0.616 | 0.116 | -0.486 | -1.41 | -0.35 |
| CC1=C[C@@]2(CO)C(=O)[C@]3(CO3)[C@@H]1[C@H]1[C@]2(C)C=C(CO)C(=O)[C@]12CO2 | 0.122 | -1.61 | 0.351 | -0.163 | -0.0609 | -0.0799 | -0.123 | -0.488 | -0.312 | 0.242 | -0.123 | 0.817 (inactive) | 0.112 | -0.0795 | 0.497 | -0.255 | -0.274 | 0.369 | 0.397 | 0.301 |
| CC(=O)c1ccc(C(O)C2C=CC3C(=O)N(c4ccccc4)C(=O)C3N2Nc2ccc(C#N)cc2)cc1 (stereo not given) | 0.909 | -0.0483 | 0.0172 | 1.11 | 0.586 | -0.172 | 0.149 | -0.409 | 0.142 | 1.33 | 0.962 | 0.824 (inactive) | 0.119 | -0.0023 | 0.759 | 2.46 | -0.1 | 1.1 | -0.624 | 1.13 |
| COc1ccccc1CN1C(=O)c2ccccc2[C@](Cc2ccccc2I)(C(=O)NCC(F)(F)F)[C@@H]1c1ccc(CO)cc1 | 0.905 | -1.16 | -0.201 | 2.03 | 0.731 | 0.0559 | -0.106 | 0.0286 | 1.42 | 1.36 | 0.832 | -0.46 (inactive) | 0.073 | -0.057 | 0.824 | 1.95 | 0.311 | 1.29 | -1.12 | 1.15 |
| COc1ccc([Si](C)(C)[C@@H]2[C@@H](CCO)O[C@]3(C(=O)N(Cc4ccc(N5CCCCC5=O)cc4)c4ccccc43)[C@H]2C)cc1 | -0.0334 | -5.11 | 0.216 | 0.121 | 0.188 | -0.0758 | 0.191 | 0.0989 | 0.467 | 0.0967 | 0.116 | 0.385 (inactive) | 0.033 | -0.0515 | 0.304 | 0.828 | 0.503 | 1.31 | 0.507 | 1.12 |
| C=C(/C(=C/C[C@@H](OC(C)=O)c1cccc(OCCO)c1)c1cc(C(=O)OC)ccc1OC)C(C)C | 0.522 | -1.53 | 0.256 | -0.343 | -0.563 | -0.221 | -0.221 | -0.223 | 0.189 | 0.215 | 0.805 | 0.142 (inactive) | -0.0014 | -0.177 | 0.447 | 0.206 | 0.0418 | 0.531 | 0.0865 | 0.574 |
| COC(=O)C(CC#Cc1ccc2c(c1)[C@]1(C(=O)N2)[C@H](C(=O)N2CCN(c3ncccn3)CC2)[C@H]2C(=O)O[C@H](c3ccccc3)[C@H](c3ccccc3)N2[C@@H]1c1ccc(OCCO)cc1)C(=O)OC | 1.45 | -1.7 | 0.839 | 0.918 | 0.245 | -0.0792 | -0.144 | 0.0574 | 0.624 | 2.21 | 0.535 | -0.425 (inactive) | 0.207 | -0.0821 | 0.259 | 1.41 | -0.192 | 1.3 | 0.621 | 1.07 |
